This is an account of results in PubChem BioAssay.

Each structure is given as a SMILES string. Records with an inconclusive call do not appear. Active and inactive are the calls of the source. Unless noted, no rule for the calls is given here.

Experiment [1] in a line: GFP-Q80 aggregate reduction, neuronal-like cells, cell-based, NGF-treated PC12, GFPQ80 (AID 1614).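 Also: lower means fewer inclusions and 0 means no inclusions at all.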 The following applies: PC12 NGF-treated GFP-polyQ80 inclusion reduction.
A short description of experiment [2]: viability loss in pontine glioma line – cell-based, SU-DIPG-XIII, MIPE4.0, CellTiter-Glo, qHTS, dose response (AID 1347061; cut-off not given, nearly all actives have AC50 up to about 37 µM;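 also: cells exposed to compound for 48 hours before readout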). As to conditions: CellTiter-Glo ATP luminescence. Background: Cellular ATP, detected with luciferase, serves as a proxy for viable cell number.
A short description of experiment [3]: viability loss in pontine glioma line – cell-based, JHH-DIPG-1, MIPE4.0, CellTiter-Glo, qHTS, dose response (AID 1347062; cut-off not given, nearly all actives have AC50 up to about 27 µM;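 as to AC50: cells exposed to compound for two days before readout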). The following applies: JHH-DIPG-1 viability, CellTiter-Glo ATP luminescence.
Experiment [4] in a line: growth inhibition of DIPG cells – cell-based, MIPE4.0 library, CellTiter-Glo luminescence, qHTS (AID 1347066; cut-off not given, nearly all actives have AC50 up to about 30 µM;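 also: cells exposed to compound for 48 hours before readout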). As to conditions: SU-DIPG-VI viability, CellTiter-Glo ATP luminescence.
Experiment [5] is described as follows: compounds altering circadian rhythm period length – cell-based, LOPAC library, luminescence reporter (AID 2774).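 Also: values are relative to mean of DMSO wells on each plate.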 The following applies: circadian reporter cells, at 7 µM, actives lie on both sides.
Experiment [6] concerns Hepatitis C virus NS3 helicase. Kind of experiment: blockers of NS3h binding to ssDNA – biochemical, fluorescence polarization, LOPAC1280 library, primary screen (AID 687035; in the data active = inhibition above about 37%). As to conditions: Purified HCV NS3 helicase, Cy5-dT15 ssDNA binding fluorescence polarization; stronger effect = higher value; concentration not given here. (In general: Polarisation of emitted light reports the rotation of a fluorescent probe.)

Experiment [7] is described as follows: compounds altering Cy5-DNA-NS3h complex signal – biochemical, LOPAC1280, artefact control for HCV NS3 helicase inhibitor project (AID 687037). As to conditions: Cy5-DNA-NS3h complex fluorescence interference counterscreen. A general note: The purpose of a counterscreen is to sort out artefacts and off-target activity.
Experiment [8] can be described thus: viability loss in pontine glioma line – cell-based, SU-DIPG-XVII, MIPE5.0, CellTiter-Glo, qHTS, dose response (AID 1347060; cut-off not given, nearly all actives have AC50 up to about 26 µM;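 as to AC50: cells exposed to compound for 48 hours before viability readout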). The following applies: CellTiter-Glo ATP luminescence.
Experiment [9] is described as follows: growth inhibition of DIPG cells – cell-based, MIPE5.0 library, qHTS (AID 1347068; cut-off not given, nearly all actives have IC50 up to about 30 µM;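 as to IC50: cells exposed to compound for 48 hours before viability readout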). The following applies: SU-DIPG-XXV viability.
Experiment [10] is described as follows: blockers of cellular phospholipid synthesis – cell-based, LOPAC library, screen 4, primary screen (AID 1347384). As to conditions: animal cells, phospholipid biosynthesis inhibition screen; at 10 µM.
Experiment [11] is described as follows: viability loss in pontine glioma line – cell-based, SU-DIPG-XXV, MIPE5.0, CellTiter-Glo, qHTS, dose response (AID 1347065; cut-off not given, nearly all actives have AC50 up to about 26 µM;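 also: cells exposed to compound for 48 hours before ATP readout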). The following applies: CellTiter-Glo ATP luminescence.
The nature of experiment [12]: JHH-DIPG-1 glioma cell viability, MIPE5.0 library, CellTiter-Glo luminescence, qHTS (AID 1347067; cut-off not given, nearly all actives have AC50 up to about 26 µM;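 also: cells exposed to compound for 48 hours before readout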). As to conditions: JHH-DIPG-1 glioma viability, CellTiter-Glo ATP luminescence.

`Cc1noc(NS(=O)(=O)c2ccc(N)cc2)c1C`: in experiment [1], the inclusion score was determined as 2. Further, the compound was called inactive in [2], in [3] and in experiment [4].

For `c1ccc(CC2=NCCN2)cc1`, the inclusion score in experiment [1] turned out to be 2.

Turning to `CN(C)CCCN1c2ccccc2CCc2ccc(Cl)cc21`, in experiment [5], the period change is -0.12 h (inactive). In addition, in [6], the inhibition – broadly, the change of the read-out against control, counted positive when it falls – is -4% (inactive). The fluorescence ratio (interference) in experiment [7] is 1 (inactive). The outcome in experiment [8], in experiment [9] and in experiment [10] was inactive. Besides, the AC50 (commonly the concentration at which the activity in the assay is half-maximal) was 0.662 µM (active) in experiment [2] and 9.35 µM (active) in experiment [3].

As for `N=C(N)c1ccc(OCCCCCOc2ccc(C(=N)N)cc2)cc1`, the call in experiment [3], in experiment [4] and in experiment [10] was inactive. For the same compound, in experiment [11], the AC50 is 11.8 µM (active).

In [1], `c1ccc([C@H]2CN3CCSC3=N2)cc1` showed an inclusion score of 1.5. In addition, the period change in experiment [5] was -0.17 h (inactive). For the same compound, in experiment [6], the inhibition was -1% (inactive). Moreover, the fluorescence ratio (interference) in experiment [7] was 1 (inactive). In addition, the result in [8], in experiment [2], in experiment [3], in experiment [11], in [12] and in [9] was inactive. Moreover, the outcome in experiment [10] was inactive.

On to `CC[C@H](C)C(=O)O[C@H]1C[C@@H](C)C=C2C=C[C@H](C)[C@H](CC[C@@H]3C[C@@H](O)CC(=O)O3)[C@H]21`, for which the call in experiment [2], in experiment [11], in experiment [4] and in [9] was inactive.

For the compound `Clc1cccc(Cl)c1NC1=NCCN1`, the inclusion score in [1] was found to be 2. For the same compound, the period change in [5] was 0.005 h (inactive). The inhibition in [6] was -4% (inactive). The fluorescence ratio (interference) in experiment [7] was 1 (inactive). The result in [2], in experiment [3], in experiment [4] and in [10] was inactive.

In turn, `CCC1(c2ccccc2)C(=O)NCNC1=O` gave an inclusion score in experiment [1] of 2. Also, the period change in experiment [5] is -0.19 h (inactive). Also, the inhibition in [6] is 1% (inactive). Besides, the fluorescence ratio (interference) in [7] was 1 (inactive). For the same compound, the result in experiment [8], in [11], in experiment [4], in experiment [12], in experiment [9] and in experiment [10] was inactive. For the same compound, in experiment [3], the AC50 was 8.33 µM (active).

On to `CCN(CCO)CCCC(C)Nc1ccnc2cc(Cl)ccc12` (stereo not drawn), for which the inclusion score in [1] came to 1.5. Moreover, the compound was classed as inactive in experiment [8], in experiment [2], in experiment [3], in [4], in [12] and in experiment [9].

Take `O=C1CCC(N2C(=O)c3ccccc3C2=O)C(=O)N1` (stereo not drawn): the inclusion score in [1] was 2. Also, the period change in experiment [5] was 0.105 h (inactive). Further, the inhibition in experiment [6] is -6% (inactive). In experiment [7], the fluorescence ratio (interference) is 1 (inactive). The result in experiment [2], in [4], in experiment [12], in experiment [9] and in [10] was inactive.

For the compound `NC12CC3CC(CC(C3)C1)C2`, the inclusion score in experiment [1] was determined as 2. The period change in [5] was -0.05 h (inactive). In addition, the inhibition in [6] is -1% (inactive). Further, the fluorescence ratio (interference) in experiment [7] is 0.9 (inactive). The outcome in experiment [8], in [4], in experiment [12], in experiment [9] and in [10] was inactive.

Take `CC[C@H]1CN2CCc3cc(OC)c(OC)cc3[C@@H]2C[C@@H]1C[C@H]1NCCc2cc(OC)c(OC)cc21`: the period change in experiment [5] is 0 h (inactive). The inhibition in experiment [6] was 2% (inactive). Further, the fluorescence ratio (interference) in experiment [7] was 1 (inactive). Besides, the AC50 in experiment [8] was 0.263 µM (active); in [3], 1.32 µM (active); in [11], 0.417 µM (active); in experiment [4], 20.9 µM (active); in experiment [12], 0.833 µM (active). Also, in [9], the IC50 (in general, the concentration at which inhibition is half-maximal) was 0.742 µM (active). Moreover, the compound was classed as inactive in [10].

For `Oc1ccc(/C=C/c2cc(O)cc(O)c2)cc1`, the period change in experiment [5] is -0.215 h (inactive). In experiment [6], the inhibition is -3% (inactive). Besides, in [7], the fluorescence ratio (interference) was 1 (inactive). Besides, the compound was called inactive in [3], in [4], in [12] and in experiment [10].

As to `CCCCCN=C(N)N/N=C/c1c[nH]c2ccc(OC)cc12`, the AC50 in [8] is 13.2 µM (active); in [11], 14.8 µM (active). In addition, the compound was called inactive in [2], in [4] and in [9].
